The values that follow come from ChEMBL document CHEMBL3988442, “University of Dundee, Small-Polar-MMV Screening Library” (2021).

The whole screen tested about 48,000 compounds, of which about 13,000 (27%) showed an effect of 50% or more. Some of the results follow.

This assay relates to Wolbachia pipientis. Nature of the assay: Anti-Wolbachia Cell-Based Screen. Format: functional. More on the design: scale not given: in the data most compounds retested in dose-response had high values. The following applies: 5 µM.
Turning to `O=C(NCCNC(=O)C1CCN(CC(F)(F)F)CC1)c1ccoc1`, the “Percent Effect” value is on record as 16.83%.
With `O=C(CNC(=O)c1cnc2ccccc2c1O)NCCn1ccnc1`, the “Percent Effect” value is given as -3.022%.
On to `CC(C)c1noc(C[S+]([O-])CC(=O)Nc2ccc(F)c(F)c2)n1` (stereo unspecified), for which the “Percent Effect” value is listed as -5.19%.
The value for `COc1cccc(CC(=O)N2CCN(C)c3ncccc3C2)c1.O=C(O)C(F)(F)F` was -8.872%; that for `Cc1ccc(CN2CCC3(CCCN(C(=O)N(C)C)C3)C2)cc1` (stereo unspecified) was -1.979%.
Consider `COC(=O)CN(C(=O)c1ccc(Cl)o1)c1cccc(F)c1`, for which the “Percent Effect” value is recorded as -9.604%.
The value for `N#Cc1cccnc1Nc1ccc(N2CCC(C(N)=O)CC2)cc1` was -22.12%.
For the compound `COc1cccc(CN(C)Cc2ccc(C#N)cc2)c1OC`, the “Percent Effect” value was found to be -1.171%.
Take `COCC(=O)N1CCC2(CC1)CC(c1cnn(C)c1)C(=O)N2` (stereo unspecified): the “Percent Effect” value is 4.267%.
On to `Cc1cn2nc(N3CCCC3C(=O)N3CCOCC3)sc2n1` (stereo unspecified), for which the “Percent Effect” value was -18.11%.
For `Cc1nc(C)n(C2CCCN(C(=O)c3cn4cccnc4n3)C2)n1` (stereo unspecified) the value was 114.3%.
Take `O=S(=O)(CCCS(=O)(=O)c1ccc2c(c1)OCCCO2)c1ccccc1`: the “Percent Effect” value is -9.516%.
Turning to `CC1CCCCN1Cc1nc(Cc2ccccc2)no1` (stereo unspecified), the “Percent Effect” value is listed as -14.27%.
The value for `Clc1ccc(NCc2nnc(C3CC3)o2)cc1Cl` was -1.785%; that for `CC(NC(=O)NCC(C)(C)O)c1ccc(-c2ccncc2)cc1` (stereo unspecified) was -1.867%.
As to `Cc1ccc(C(=O)N2C[C@@H]3[C@@H](C2)OCC(=O)N3Cc2cccnc2)o1.O=C(O)C(F)(F)F`, the “Percent Effect” value is -3.343%.
For `Cc1ccccc1-n1ccnc1S(=O)(=O)Cc1nsc(N(C)C)n1` the value was 22.74%; for `COc1ccc(CN2CCCn3cncc3C2)cc1Cn1cncn1`, 17.87%.
Take `CO[C@@H]1CO[C@@]2(CCCN(C(=O)C3CC=CC3)C2)C1`: the “Percent Effect” value amounted to 95.67%.
The value for `O=C(O)C(F)(F)F.O=C(c1cnccn1)N1CC[C@@H]2CO[C@@H](CN3CCCC3)[C@@H]2C1` was -10.73%; that for `COCCNC(=O)c1nc2c(s1)CCCN2Cc1ccccc1` was 6.623%; that for `N#Cc1cc2c(=O)n(CC(O)c3cccc(O)c3)ccc2[nH]c1=O` (stereo unspecified) was -10.2%.
For `Cc1ccc(CN2CCNC(=O)C2CC(=O)NCc2n[nH]c(C)n2)cc1` (stereo unspecified) the value was 3.294%; for `O=C(NCCc1nc(-c2ccccn2)no1)c1ccc(C2CCCO2)s1` (stereo unspecified), 1.168%.
The value for `COc1cccc(CNC[C@@]2(COc3cccnc3)C[C@@H](O)[C@@H](O)C2)c1.Cl.Cl` was -11.87%; that for `Cc1cc(NCC2(O)CCOCC2)nc2ccccc12` was 15.38%; that for `Cc1ncsc1C(=O)N1CC[C@@H]2[C@@H](CC1)OCCN2c1cccnc1` was -15.36%.
For `CCCC1(NC(=O)C(c2ccccc2C)N(C)C)CC1` (stereo unspecified), the “Percent Effect” value is reported as 5.158%.
The value for `COCc1nc(N2CC[C@H](N(C)C)C2)c2cnn(C)c2n1` was 102.3%; that for `Cc1ccc(-c2cc(C(=O)N(C)Cc3noc4c3CCCC4)[nH]n2)o1` was 119%.
As for `Cc1nn(C)c(C)c1CN(C)S(=O)(=O)c1c(C)n[nH]c1C`, the “Percent Effect” value is listed as 32.27%.
The value for `Cn1nc(C(=O)N2CCCCCC2)cc1NC(=O)c1ccccc1` was 99.88%.
For `CSc1ccccc1CCC1CCS(=O)(=O)C1` (stereo unspecified), the “Percent Effect” value was -15.64%.
With `COc1cccc(-c2n[nH]c3c2CN(C(=O)c2cccc(=O)[nH]2)CC3)c1`, the “Percent Effect” value is on record as -3.168%.
The value for `Cc1cccc(CO[C@H]2CO[C@@]3(CCN(S(=O)(=O)N(C)C)C3)C2)n1` was -27.75%.
On to `CC(C)(C)C(=O)N1C[C@H](c2ccsc2)[C@H]2CN(C3CCCCC3)CC[C@H]21.Cl`, for which the “Percent Effect” value is 142.3%.
For `Cc1ccc(NC(=O)c2nc3c(s2)CCCN3C(C)C)cn1` the value was 4.841%; for `CN(C)CCNC(=O)c1nc2c(o1)CN(c1ncccn1)C2`, -6.07%; for `Cc1ccc(CNCc2cc(Br)c3c(c2)OCO3)cc1`, -32.56%.
Regarding `CN1CCOC(C(=O)N2CCOC3(CCCC3)C2)C1` (stereo unspecified), the “Percent Effect” value is recorded as 0.3314%.
Turning to `Cc1cc(Br)c(O)c(-c2nc(N3CCOCC3)sc2C)c1`, the “Percent Effect” value was 133.3%.
With `COCCn1ccc2cc(C(=O)N3CCN(S(C)(=O)=O)CC3)ccc21`, the “Percent Effect” value was 125.8%.
As to `CCN1CCN(c2ncc(-c3cc(C)no3)c(-c3ccoc3C)n2)CC1`, the “Percent Effect” value is recorded as -0.7712%.
Turning to `Cc1nc2sccn2c1CN(CCCN(C)C)Cc1ccco1.O=C(O)CC(O)(CC(=O)O)C(=O)O`, the “Percent Effect” value is on record as 131.3%.
The value for `CC1c2ncc(CNC(=O)C3CC3)n2CCN1Cc1cccnc1.O=C(O)C(F)(F)F.O=C(O)C(F)(F)F` (stereo unspecified) was 100.5%; that for `COc1cccc(COCC(O)CN(C)c2ccc(C)cc2C)c1` (stereo unspecified) was 0.5373%.
For `O=C(NCCNc1ccccn1)NC1CCOC2(CCCCC2)C1` (stereo unspecified) the value was -19.85%.
On to `COc1ccc(-n2cnc(Cl)c2CO)cc1`, for which the “Percent Effect” value is given as 99.78%.
For `Cc1ccc(N2CCN(Cc3ccccc3)C3(CCNCC3)C2=O)cn1.O=C(O)C(F)(F)F`, the “Percent Effect” value was -1.603%.
The value for `COCCN1C(=O)C[C@@H]2[C@H]1CCN2C(=O)COc1ccccc1` was -17.47%.
The value for `Cc1ccc(C(NC(=O)Cc2nc3ncccn3n2)C2CC2)cc1` (stereo unspecified) was -15.47%.
For `CC(=O)Nc1nc(C)c(S(=O)(=O)NCCc2ccccn2)s1`, the “Percent Effect” value was determined as 90.82%.
Consider `O=C(O)c1ccccc1-c1ccc(CN2CC(O)C2)cc1`, for which the “Percent Effect” value came out at 128.6%.
Take `CNS(=O)(=O)CCN1CC(c2ccccc2)(c2ccccc2)CCC1=O`: the “Percent Effect” value is 8.028%.
The value for `Cc1ccc(C(=O)NCCNCC2CNc3ccnn3C2)cc1` (stereo unspecified) was -8.644%.
For `CCOC1CCN(CC(=O)Nc2oc(C)c3c(C)n[nH]c(=O)c23)CC1` the value was -5.173%; for `CC(=O)N1CCC(c2nccnc2-c2ccc(F)cc2)CC1`, 97.61%.
For `Cc1cccc(C(=O)N2CCN(c3ccc(-n4cccc4)nn3)CC2)c1` the value was 0.6328%; for `CC(C)CCN1C[C@H]2C[C@H](C(=O)NCC(C)C)[C@@H](C1)O2.O=C(O)C(F)(F)F`, 100.1%; for `O=C(O)C(F)(F)F.O=C([C@@H]1COC[C@H]2CN(C3CCCC3)C[C@H]21)N1CCC(F)CC1`, -0.4691%.
Consider `O=C(COc1ccc(Cl)cc1)NCc1nncn1C1CC1`, for which the “Percent Effect” value stood at -10.37%.
`CC(C)N1[C@H](Cn2cccn2)C[C@@H]2CN(Cc3ccoc3)CC[C@@H]21.O=C(O)C(F)(F)F.O=C(O)C(F)(F)F.O=C(O)C(F)(F)F`: the “Percent Effect” value was -17.46%.
For the compound `CC(=O)Nc1cnc(-n2ccnc2)nc1`, the “Percent Effect” value is 0.9267%.
Turning to `Cl.O=C(O)CC1CN(Cc2ccccc2)CCO1` (stereo unspecified), the “Percent Effect” value was determined as -7.682%.
For `CSc1ccc(C(O)CNS(=O)(=O)C2CC2)cc1` (stereo unspecified) the value was 2.179%; for `CC(C)OCCC(=O)N(C)CCCc1cc(-c2ccccc2)no1`, 2.535%.
For `CCc1cc(N2CCS(=O)(=O)CC2)n2nc(C)c(C)c2n1`, the “Percent Effect” value amounted to 1.934%.
For `CC(C)C(=O)N1CCC(C2C(=O)Nc3ccccc32)CC1` (stereo unspecified) the value was -15.74%.
The value for `CNC(=O)[C@@]12CCCN(c3ncccn3)[C@@H]1CN(c1ncc(F)cn1)C2` was 0.8573%; that for `COc1ccc2c(c1)OCC(Cc1ccnc(N)n1)C2` (stereo unspecified) was -14.38%.
Regarding `CN(c1ccncn1)C1CC2(CCN(C(=O)CCc3cccs3)C2)C1` (stereo unspecified), the “Percent Effect” value is reported as -6.442%.
The value for `Cc1cc(NC(=O)C(C)Nc2cccc(COCc3ccco3)c2)no1` (stereo unspecified) was 96.95%.
With `CC(C)c1n[nH]c(C2CN(C(=O)c3cc(C4CC4)on3)CCO2)n1` (stereo unspecified), the “Percent Effect” value was 113.9%.
`CCS(=O)(=O)N1Cc2ncn(CC3CC3)c2C(COCC2CC2)C1.O=C(O)C(F)(F)F` (stereo unspecified): the “Percent Effect” value came to 98%.
The value for `Cc1cccc(Nc2c(C#N)c(=O)n(C)c(=O)n2C)c1` was -3.383%; that for `COCCOCC(=O)Nc1cccc(CN(C)C(C)=O)c1` was 3.065%.
For `Cc1nsc(N2CCN(C(=O)Nc3cccc(F)c3)CC2)n1`, the “Percent Effect” value amounted to -8.293%.
Consider `O=C(c1cccc(CN2CCCC2)c1)N1CCCC(n2cncn2)C1` (stereo unspecified), for which the “Percent Effect” value was -4.839%.
On to `CC(C)CN1CC2(CCN(C(=O)C(O)c3cccc(Cl)c3)CC2)CC1=O` (stereo unspecified), for which the “Percent Effect” value is 4.909%.
For `Cc1nccn1C1CCCN(C(=O)c2cccc(-n3cccc3)c2)C1` (stereo unspecified) the value was 98.3%; for `CN(C)C(=O)Cn1cc(C(=O)N2CCCc3cccc(F)c32)nn1`, 105.3%; for `COCCN(C)C(=O)c1nc2c(s1)CCCN2S(C)(=O)=O`, -10.12%.
The value for `Cc1ccc(CN2CCN(CC3CC3)[C@@H]3CS(=O)(=O)C[C@@H]32)cc1C` was -7.096%; that for `CC(NC(=O)N1CCC[C@H]1CO)c1noc(-c2ccccc2)n1` (stereo partly specified) was 5.475%; that for `Cc1ccc(C(=O)N2C[C@H]3CCC[C@@]3(COCc3cccnc3)C2)s1` was -11.48%.
For `COc1ccc(C[C@H]2CN(c3nnc(C)s3)CC[C@H]2OC)cc1.O=C(O)C(F)(F)F` the value was 100.4%; for `CC(=O)Nc1nc(C(=O)Nc2ccc(N3CCCCC3)nc2)cs1`, 7.498%; for `COc1cccc(-c2nc(CNCCc3cccnc3)cs2)c1`, 20%.
`Cc1nc(C(C)C)cc(N2CCC3(CCC(=O)N(CC4CC4)C3)CC2)n1`: the “Percent Effect” value turned out to be 0.1735%.
For `Cc1noc(C)c1CN1CC[C@H]2OCC[C@@H](C(=O)N3CCCO3)[C@@H]2C1` the value was -14.86%.
For `CNC(=O)CN(C)Cc1ccc(F)cc1Cl` the value was -1.762%.
Consider `Cc1cccnc1CC(C)N(C)C(=O)c1ccoc1C` (stereo unspecified), for which the “Percent Effect” value was -11.81%.
For `CN(Cc1ccsc1)C(=O)CN1CCCCC1Cn1cccn1` (stereo unspecified) the value was -3.818%.
For `CC(C)N1C[C@@H](F)[C@@H](OCc2nc3ncccc3[nH]2)C1`, the “Percent Effect” value is given as -12.53%.
For `CCCC(=O)N1CCC(Nc2nc(O)cc(-c3ccsc3)n2)CC1` the value was 101%; for `O=C(NCC1(c2ccc(F)cc2)CCC1)N1CCC2(CCOCC2)C1`, -1.308%; for `CC(=O)Nc1cc(-c2cccc(F)c2F)n[nH]1`, 88.91%.
The value for `Cn1nc2c(cc1=O)CN(c1nc3ccccc3s1)CC2` was 9.519%.
For `CC(C)NC(=O)N1CCC2(CC(=O)N(c3cccc(C#N)c3)C2)C1` (stereo unspecified) the value was -3.038%; for `CCNc1ncc(C(=O)NC2CCc3ccccc3C2)cn1` (stereo unspecified), 2.788%.
On to `CNC(=O)c1cccc(NC(=O)NC(C)CCc2cccn2C)c1C` (stereo unspecified), for which the “Percent Effect” value is given as -20.84%.
